# Source: PubChem BioAssay (NCI)
# The panel holds about 83,000 compounds, 20% with a hit somewhere; the sample as a whole holds those more often.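 Activity criterion: percent growth below 10, measured after cells in 96-well plates were exposed to a single compound concentration for 48 hours.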 A number with no mark means an inactive call. Calls of active or inactive are those of the source.
# Tested on: MDA-MB-468 breast
# Experiment: NCI-60 one-dose screen, 48 h (100 = growth as untreated, 0 = no growth, -100 = all killed)
# Settings: 10 µM unless noted
row,SMILES,growth
1,Cn1cc(-c2nonc2-c2c[nH]c3ccc(F)cc23)c2cccnc21,-7.39% (active)
2,CCCCCc1cc[n+](CC(=O)c2ccc([N+](=O)[O-])cc2)cc1,11.8%
3,O=C1NN(c2ccccc2)C(c2ccc3c(c2)OCO3)N2CCC[C@@H]12 (stereo not given in full),121%
4,CC1CN(/N=C/c2ccc([N+](=O)[O-])o2)C(=N)O1 (stereo not given),89.6%
5,COc1ccc(OC)c(NC(=O)c2cc3oc4ccccc4c3cc2O)c1,96.9%
6,CCCCc1oc2ccccc2c1C(=O)c1ccc(O)cc1,78.4%
7,CCOC(=O)c1cccnc1Nc1ccc(NC(=O)Nc2ccc(Cl)c(C(F)(F)F)c2)cc1,21.3%
8,O=C(/C=C/c1ccccc1)c1cccs1,80.2%
9,N#Cc1ccc(-c2csc(Nc3ccc4nc5n(c(=O)c4c3)CCC5)n2)cc1,105%
10,CCCN1C(=O)N(CCC)C2C1NN=c1s/c(=C3\C(=O)N(C(C)C)c4ccccc43)c(=O)n12 (stereo not given),35.7%
11,CC(O)CNC(Cc1ccccc1)c1ccc2c(c1)OCO2 (stereo not given),101%
12,O=C(Nc1nc2ccc([N+](=O)[O-])cc2s1)Nc1ccccc1Br,33.2%
13,COc1ccc(-c2[nH]c3ccccc3c2C=C(C#N)C#N)cc1,-19.8% (active)
14,CCCCCCCCCCCCCCCCOc1ccc(C)cc1,106%
15,Cc1cc(N=C2C=CC(=[N+](C)C)C=C2)c(N)cc1N,39.6%
16,c1cc[n+](Cc2c3ccccc3cc3c2ccc2ccccc23)cc1,-40.5% (active)
17,CC(C)(C)c1cc(/C=N/NC(=O)c2ccccc2NC(=O)c2cccs2)c(O)c(C(C)(C)C)c1,25.3%
18,CCn1cnc(C[C@H](NC(=O)[C@@H](NC(=O)Nc2cc(C(F)(F)F)cc(C(F)(F)F)c2)C(C)(C)C)C(=O)OC)c1,-75.6% [100 µM] (active)
19,CCNCCNc1cc(C2CCCC2)c(C#N)c2nc3ccccc3n12,-25.5% (active)
20,CC1CN=C(c2cccc(-c3ccc(-c4ccccc4)o3)c2)N1 (stereo not given),-35.5% (active)

row,SMILES,growth
1,COc1ccc(/C=N\Nc2nc(SCC(C)C)nc(-c3ccc(OC)cc3)c2C#N)cc1,71.8%
2,O=C(CCc1nnc2sc(-c3ccccc3)nn12)c1nc2ccccc2[nH]1,87.3%
3,O=C(CCN1C(=O)/C(=C/c2ccc(O)cc2)SC1=S)Nc1ccccc1,100%
4,CCOC(=O)Nc1ccc(C(=O)/C=C/c2ccccc2)cc1,94%
5,COc1ccc(CN2C(=O)/C(=C\c3cc(OC)c(OC)c(OC)c3)c3cc(OC)ccc32)cc1,14%
6,COc1cc(CNC(=O)CCCCC[P+](c2ccccc2)(c2ccccc2)c2ccccc2)c(OC)c2c1OCO2,6.74% (active)
7,COc1ccc(OC)c2c1[nH]c(=O)c1c3ncccc3cn21,12.2%
8,O=[N+]([O-])c1cc(Br)cc2c1[nH]c1ccc(Br)cc12,70.3%
9,CN1CCN(c2ccc(OC(F)(F)F)c(Nc3ncc4c(n3)-c3c(c(C(N)=O)nn3CCO)CC4)c2)CC1,9.13% (active)
10,Cc1ccc(S(=O)(=O)N(CC[C@@H]2C[C@H]2c2cc3ccccc3o2)S(=O)(=O)c2ccc(C)cc2)cc1,80%
11,Cc1ccc(C2=N[C@H]3CCC[C@@H]3N(c3ccccc3)C(C(Cl)Cl)=N2)cc1,116%
12,O=C(O)CCC(=O)OC(C1CO1)C(OC(=O)CCC(=O)O)C1CO1 (stereo not given),99%
13,COc1ccccc1CNC(=O)C1c2ccccc2C(=O)N(CC(C)C)C1c1cccs1 (stereo not given),65.7%
14,COc1ccc(-c2nn(-c3cccc(Cl)c3)cc2-c2c(C#N)c(N)n(N)c(=O)c2C#N)cc1,56.1%
15,COc1cccc(N2CCN(c3ncnc4c3[nH]c3ccc(F)cc34)C[C@@H]2C)c1,-12.5% (active)
16,Cc1ccccc1N1C(=O)c2cc(S(N)(=O)=O)c(Cl)cc2NC1C (stereo not given),119%
17,CCN(CC)c1ccc(-c2cc(-c3cc(OC)c(OC)c(OC)c3)nc(N3CCC(O)CC3)c2C#N)cc1,-48.2% (active)
18,CC(C)c1ccc2c(c1)CCC1C2CCCC1(C)NCc1ccccc1 (stereo not given),-44.5% (active)
19,C=C1C(=O)O[C@@H]2C3C(=C(C)CC[C@@H]12)CC1O[C@]13C (stereo not given in full),19.3% [6.75 µM]
20,N#Cc1c(NC(=O)NCc2ccccc2)sc2c1CCCCC2,-25.9% (active)
